The results in this text go back to PubChem BioAssay (NCATS).

The subject of test [1] is Zika virus NS2B-NS3 protease (linked construct). The test is described as follows: Primary screen NINDS Rhodamine qHTS for Zika virus inhibitors (AID 1347160). Also: nearly all actives have a fitted effect of over 55% in size. Summed up: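 Purified linked NS2B-NS3 protease (NS2B hydrophilic domain joined to NS3 protease by flexible linker), 25 nM in 10 mM Tris-HCl pH 8.0, 0.01% Tween 20. Compounds titrated, 15 min preincubation at room temperature; 1.5 microM Rhodamine110 substrate, FITC fluorescence change over 15 min.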
On the technique in general: Quantitative high-throughput screening tests each substance at several concentrations.

A short description of test [2]: Primary qHTS for inhibitors of nuclear receptor binding SET domain protein 2 (NSD2) in an isogenic RCH-ACV NSD2 p.E1099K mutant (9B) (AID 1645876). Also: nearly all actives have a fitted effect of over 70% in size. Also: potency is read from the fitted curve at half-maximal effect.
Test [3] is described as follows: Primary qHTS for inhibitors of nuclear receptor binding SET domain protein 2 (NSD2) in an RCH-ACV wild type WT cells (2C) (AID 1645877). Also: nearly all actives have a fitted effect of over 70% in size. Also: potency is read from the fitted curve at half-maximal effect.
For test [4], the target named is Phospholipid hydroperoxide glutathione peroxidase GPX4 (Homo sapiens) (UniProt P36969). The experiment in a line: Primary qHTS Assay for Inhibitors of Recombinant Selenoprotein Glutathione Peroxidase 4 (GPX4) (AID 1845192). Also: % is scaled to controls: 0 for no effect and ±100 for the full control effect; nearly all actives have a fitted effect of over 65% in size. The settings on record: outcome: dose series up to 50 µM unless noted. Summed up:
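GR-coupled assay: recombinant GPX4 preincubated 30 min with compound at room temperature; final 200 nM GPX4, 1 mM GSH, 0.5 mM cumene hydroperoxide, 0.5 mM NADPH, 100 nM GR, 0.01% BSA, pH 7.5 Tris. NADPH fluorescence (340/450 nm) read at 0 and 15 min.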

Test [5] has as its target Luciferin 4-monooxygenase (Photinus pyralis) (UniProt P08659). The experiment in a line: Primary firefly luciferase (FLuc) qHTS assay for identification of artifact compounds. (AID 1845220). Also: nearly all actives have a fitted effect of over 60% in size. Summed up:
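Titrated compounds were incubated 15 min at RT, protected from light, with luciferin and ATP at 10 uM; reaction started with 10 nM FLuc, luminescence imaged at 5 min, and concentration-response fitted by Hill equation.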

For test [6], the system named is Nanoluciferase (engineered Oplophorus gracilirostris luciferase). The experiment in a line: Primary Nanoluciferase (NLuc) qHTS assay for identification of artifact compounds. (AID 1845222).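 Also: NLuc secreted into diluted conditioned medium of S16 cells; 0% = DMSO and -100% = no enzyme.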 Summed up: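 qHTS format, against NLuc in S16 cell-conditioned medium. Nano-Glo substrate 1:100 was added after 15 min at room temperature. Luminescence was taken after a further 5 min.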

Test [7] is described as follows: Primary redox qHTS assay for identification of artifact compounds. (AID 1845223).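 Also: 0% = DMSO and 100% = reference compound.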 Summed up: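 Amplex Red (25 uM) and HRP (250 mU/mL) in HBSS, with compounds for 15 min, then 250 uM DTT for 30 min, room temperature, dark. Fluorescence 525/598 nm read; normalized to DMSO and 10 uM DA3003; Hill fit.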
The next test concerns C33A. The experiment in a line: Primary qHTS to identify gynecologic anti-cancer compounds using libraries of approved drugs and bioactive compounds (AID 1345084). Also: nearly all actives have a fitted effect of over 55% in size. Also: potency is read from the fitted curve at half-maximal effect. The settings on record: Gynecologic cancer cell panel viability, ATPlite luminescence, 48 h; series mostly up to 57.5 µM. Summed up:
(§1)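 ATP-based viability (ATPlite), 1,000 cells/well, 16 h pre-incubation, 48 h compound at 37 C, 5% CO2, 15 min RT before read.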

The next test deals with CASKI. Described as above. The settings on record: Gynecologic cancer cell panel viability, ATPlite luminescence, 48 h; series mostly up to 57.5 µM. Summed up: as §1
On the technique in general: ATP-based viability assays read luminescence as a measure of living cells.

The subject of another test is Es-2. Described as above. The settings on record: Gynecologic cancer cell panel viability, ATPlite luminescence, 48 h; series mostly up to 57.5 µM. Summed up: as §1
The next test deals with HeLa. The description is as above. The settings on record: Gynecologic cancer cell panel viability, ATPlite luminescence, 48 h; series mostly up to 57.5 µM. Summed up:
as §1

The next test concerns Hek293T. The test is described as above. The settings on record: Gynecologic cancer cell panel viability, ATPlite luminescence, 48 h, control line for the selectivity index; series mostly up to 57.5 µM. Summed up:
as §1

The next test concerns JEG-3. Described as above. The settings on record: Gynecologic cancer cell panel viability, ATPlite luminescence, 48 h; series mostly up to 57.5 µM. Summed up: as §1
The test system of another test is OV90. Described as above. The settings on record: Gynecologic cancer cell panel viability, ATPlite luminescence, 48 h; series mostly up to 57.5 µM. Summed up: as §1
In the next test the test system is Tov-21-G. The description is as above. The settings on record: Gynecologic cancer cell panel viability, ATPlite luminescence, 48 h; series mostly up to 57.5 µM. Summed up:
as §1

Another test deals with Tov112D. The test is described as above. The settings on record: Gynecologic cancer cell panel viability, ATPlite luminescence, 48 h; series mostly up to 57.5 µM. Summed up: as §1
Test [8] addresses Calcium and integrin-binding protein 1 (Homo sapiens) (UniProt Q99828). The experiment in a line: Primary qHTS for Identification of Calcium Integrin Binding Protein 1 (CIB1) Competitor (AID 1508620). Also: top concentration of the series differs between compounds; % is scaled to controls: 0 for no effect and ±100 for the full control effect. Summed up: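 Fluorescence polarization competition: GST-tagged CIB1 (1 uM final) preincubated with compound 15 min at room temperature, then FITC-labelled alphaIIb peptide (100 nM final) added. After 15 min at room temperature, polarization read at Ex 480/Em 540.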

Test [9] deals with Glutathione peroxidase 1 (Homo sapiens) (UniProt P07203). The test is described as follows: Primary qHTS Assay for Inhibitors of Recombinant Selenoprotein Glutathione Peroxidase 1 (GPX1) (AID 1845191). Also: nearly all actives have a fitted effect of over 65% in size. Summed up:
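GR-coupled assay: compounds preincubated 30 min at room temperature with GPX1, then reaction started with CHP; final 10 nM GPX1, 1 mM GSH, 0.5 mM CHP, 0.5 mM NADPH, 100 nM GR, 0.01% BSA, pH 7.5 Tris buffer. NADPH fluorescence (340/450 nm) read at 0 and 15 min.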

In another test the test system is HaCat. The test is described as follows: Cytotoxic Profiling of Annotated Libraries Using Quantitative High-Throughput Screening (AID 1296008). Also: % is scaled to controls: 0 for no effect and ±100 for the full control effect; nearly all actives have a fitted effect of over 60% in size. The settings on record: Five cell lines viability, CellTiter-Glo ATP luminescence, 48-72 h; max response: stronger effect = lower value. Summed up:
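Cells exposed to compounds for 48 or 72 hr at 37 degrees Celsius. Viability read as ATP-coupled luminescence with CellTiter-Glo after 10 min at room temperature.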

A short description of test [10]: qHTS drug screen for cell cycle checkpoint inhibitors in PARPi-resistant BRCA-mutant ovarian cancer cell lines. (AID 1963452; calls by dose curve). Particulars: PEO1/OlaR viability, CellTiter-Glo luminescence, 96 h, stronger effect = lower value. Summed up: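 PEO1, PEO4 and PEO1/OlaR ovarian cancer cells, 600 per well, exposed 96 h at 37C to a dilution series. Viability read by CellTiter-Glo luminescence, normalized to DMSO and empty wells; activity summarized as Z-AUC.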

Inconclusive results are not listed. Activity calls are given as the source filed them. Unless noted, calls follow the shape of the dose curve; as a rule, active = well fitted curve in the direction sought with a large enough effect; inconclusive = small, poorly fitted or top-dose-only effect, or another doubt; inactive = no such curve, though single readings can be large; an effect the other way counts as inactive or inconclusive.

Sequence of Phospholipid hydroperoxide glutathione peroxidase GPX4 (Homo sapiens) (P36969 whole entry, looked up): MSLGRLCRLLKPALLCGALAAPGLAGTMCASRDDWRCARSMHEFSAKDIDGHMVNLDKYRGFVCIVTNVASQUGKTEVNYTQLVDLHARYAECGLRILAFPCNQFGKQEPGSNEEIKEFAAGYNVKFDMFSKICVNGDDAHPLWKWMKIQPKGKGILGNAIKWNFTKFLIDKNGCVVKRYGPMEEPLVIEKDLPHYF
Sequence of Glutathione peroxidase 1 (Homo sapiens) (P07203 whole entry, looked up): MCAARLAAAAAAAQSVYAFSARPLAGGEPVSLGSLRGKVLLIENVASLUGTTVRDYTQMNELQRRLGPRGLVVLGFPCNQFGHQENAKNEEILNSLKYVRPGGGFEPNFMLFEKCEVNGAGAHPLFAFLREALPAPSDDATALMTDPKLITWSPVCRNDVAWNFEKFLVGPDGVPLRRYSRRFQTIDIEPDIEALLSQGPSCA
Sequence of Calcium and integrin-binding protein 1 (Homo sapiens) (Q99828 whole entry, looked up): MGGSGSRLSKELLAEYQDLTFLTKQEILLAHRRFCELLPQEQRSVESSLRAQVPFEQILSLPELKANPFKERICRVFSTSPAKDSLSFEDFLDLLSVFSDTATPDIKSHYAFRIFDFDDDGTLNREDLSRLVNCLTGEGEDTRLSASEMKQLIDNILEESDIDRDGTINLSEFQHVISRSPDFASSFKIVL

Turning to `CN[C@@H]1[C@@H](O)[C@@H](O[C@@H]2[C@@H](O)[C@H](O[C@H]3O[C@@H]([C@@H](C)NC)CC[C@H]3N)[C@@H](N)C[C@H]2N)OC[C@]1(C)O`, the Potency result in test [1], in [2], in test [3], in test [4], in test [5] and in [6] was “inactive” throughout. Also, the Potency result (in test [7]; in the test on C33A; with CASKI; in the test on Es-2; in the test on HeLa; in the test on Hek293T) was “inactive” in each case. In addition, the Potency entry in the test on JEG-3, in the test on OV90, with Tov-21-G and in the test on Tov112D was “inactive” throughout.

Consider `C=CC(=O)N1CCN(C(=O)c2cc(-c3cc(Cl)ccc3Cl)c(Cl)cc2OC)CC1`, for which the Potency entry in [1], in test [9], in test [4], in [5], in test [6] and in test [7] was “inactive” throughout. Moreover, the Potency entry in the test on CASKI, with JEG-3 and in the test on OV90 was “inactive” throughout. In addition, the result in [8] was inactive. For the same molecule, the results for the Potency in test [2] and in test [3] were 11.5 µM (active) and 8.17 µM (active), respectively.

With `CC(=O)N[C@@H](CC(=O)O)C(=O)N[C@@H](CCC(=O)O)C(=O)N[C@H](C(=O)N[C@@H](CC(=O)O)C(=O)Nc1ccc2c(C)cc(=O)oc2c1)C(C)C`, the Potency entry (in [1]; in test [9]; in [4]; in test [5]; in [6]; with HeLa) was “inactive” each time. Further, the Potency entry in the test with Hek293T, with JEG-3, with OV90 and in the test on Tov112D was “inactive” throughout. Besides, the Potency in [2] was 5.78 µM (active); in test [3], 5.15 µM (active). The max response in the test on HaCat is -44.8% (inactive).

On to `CNCc1ccc(C)c(NC(=O)c2ccc(Nc3nc(-c4ccccc4)c4ccccc4n3)cc2)c1`, for which the Potency result in test [1], in test [9], in test [4], in test [5], in test [6] and in [7] was “inactive” each time. Also, the Potency entry in the test with C33A, in the test with CASKI, with Es-2, in the test on HeLa, in the test on Hek293T and in the test on JEG-3 was “inactive” each time. For the same molecule, the Potency entry with OV90, in the test with Tov-21-G and in the test with Tov112D was “inactive” in each case. For the same molecule, the result in [8] was inactive. In addition, the Potency in [2] and in test [3] was 7.42 µM (active) each time. The Z-AUC in [10] is -0.484 (inactive); in test [10] (measured here: PEO1 parental Z-AUC) it was -0.199; in test [10] (measured here: PEO4 Z-AUC) it was -0.532.

For `CC[C@H]1OC(=O)[C@H](C)[C@@H](O[C@H]2C[C@@](C)(OC)[C@@H](O)[C@H](C)O2)[C@H](C)[C@@H](O[C@@H]2O[C@H](C)C[C@H](N(C)C)[C@H]2O)[C@](C)(O)C[C@@H](C)/C(=N/OCOCCOC)[C@H](C)[C@@H](O)[C@]1(C)O`, the Potency result (in test [1]; in [2]; in test [3]; in test [5]; in test [7]; in the test with C33A) was “inactive” throughout. Also, the Potency result in the test with CASKI, in the test on Es-2, in the test with HeLa, with Hek293T, with JEG-3 and in the test on OV90 was “inactive” throughout. The Potency entry in the test with Tov-21-G and in the test with Tov112D was “inactive” throughout. Also, the result in test [8] was inactive.

As to `CC1CCCC(SCC(O)C(=O)O)CC(=O)c2c(O)cc(O)cc2CC(=O)O1` (stereo not drawn), the Potency result (in [1]; in test [9]; in [4]; in [5]; in test [7]; in the test with HeLa) was “inactive” throughout. Also, the Potency result in the test on JEG-3, in the test on OV90 and in the test on Tov-21-G was “inactive” in each case. For the same molecule, the outcome in [8] was inactive. Further, the Potency in test [2] is 6.32 µM (active); in [3], 3.55 µM (active). Moreover, in the test on HaCat, the max response was -1.3% (inactive).

In the case of `CC1(CO)CCCC2(C)C1C(OC(=O)c1ccccc1)C=C1C(=O)OCC12O` (stereo not drawn), the Potency result in [1], in test [9], in test [4], in test [5], in test [6] and in [7] was “inactive” in each case. Further, the Potency result with CASKI, with HeLa, in the test on JEG-3 and with Tov112D was “inactive” throughout. In addition, the figures for the Potency (in test [2]; in [3]; with Tov-21-G) were 2.84 µM (active), 1.79 µM (active) and 11.2 µM (active), respectively.
